# Assay results published in PubChem BioAssay (NCATS).
# Active and inactive are the calls of the source. Calls come from the whole dose curve; as a rule, active = well fitted cell-killing curve with a large enough effect; inconclusive = small, poorly fitted or top-dose-only effect; inactive = flat fitted curve, though single readings scatter.
# Test: Cell Viability - LYMP1-002 - Assay at 24 hr (AID 993)
# Details: LYMP1-002 lymphoblastoid cells viability; series mostly up to 92.2 µM; activity change, negative = cytotoxicity: at the top concentration
# Text: NIH Chemical Genomics Center [NCGC]
# NIH Molecular Libraries Screening Centers Network [MLSCN]
# National Institutes of Environmental Health Sciences [NIEHS]
# National Toxicology Program [NTP]
# We have developed a 1536-well cell-based assay for quantitative high throughput screening (qHTS) against a number of cell lines to determine in vitro cytotoxicity of small molecules. This particular assay uses a human lymphoblastoid cell line (LYMP1-002) purchased from Coriell Institute for Medical Research.
# NCGC Assay Protocol Summary:
# The CellTiter-Glo luminescent cell viability assay (Promega) is a homogeneous method to measure the number of viable cells in culture. The end point readout of this assay is based on quantitation of intracellular ATP, an indicator of metabolic activity, using the luciferase reaction. Luciferase catalyzes the oxidation of beetle Luciferin to oxyluciferin and light in the presence of ATP. The luminescent signal is proportional to amount of ATP present.
# Using the CellTiter-Glo luminescent cell viability assay, the amount of cellular ATP was measured in the lymphoblastoid cell line with complete culture medium following compound treatment for 24 hours. The assay was performed in opaque white Kalypsys 1536-well plates. In the screen, tetraoctylammonium bromide was used as positive control. Library compounds were measured for their ability to cause acute toxicity in the cell line, as reflected by a decrease in intracellular ATP levels, in a concentration-dependent manner. […] AC50 values were determined from concentration-response data modeled with the standard Hill equation.
# qHTS protocol for CellTiter Glo lymphoblastoid cellular assay
# [Step] [Parameter] [Value] [Description]
# 1. Reagent; 5 uL; 2500 lymphoblastoid cells/well
# 2. Time; 5 hr; 37 C incubation
# 4. Controls; 23 nL; Tetraoctylammonium bromide 6.4pM to 92 uM
# 5. Time; 24 hr; 37 C incubation
# 6. Reagent; 5 uL; CellTiter Glo reagent
# 7. Time; 30 min; Room Temperature
# 8. Detection; Luminescence; Viewlux plate reader
# Keywords: cell viability, cytotoxicity, lymphoblastoid cell line, luminescence, NTPHTS, NTPHTS_NCGC, NIEHS, DSSTox, MLSMR, MLSCN, NIH Roadmap, qHTS, NCGC
# % is set by controls: 0 for no effect and ±100 for the full control effect.
row,SMILES,"activity change, negative = cytotoxicity"
1,CCN(CC)C(=O)c1cccc(C)c1,0.603% (inactive)
2,O=C1C(c2[nH]c3ccccc3c2O)=Nc2ccccc21,4.07% (inactive)
3,CCCC(O)C(CC)CO (configuration not stated),3.31% (inactive)
4,FC(F)(F)C(Cl)Br (configuration not stated),-1.15% (inactive)
5,CC1CC(OC(=O)c2ccccc2O)CC(C)(C)C1 (configuration not stated),-0.812% (inactive)
6,O=C(O)CCCCC1CCSS1 (configuration not stated),-11.1% (inactive)
7,CC(=O)Nc1ccccc1,-1.65% (inactive)
8,CC(=O)OCC(COC(C)=O)OC(C)=O,-3.11% (inactive)
9,Cc1cc(=O)[nH]c(=S)[nH]1,1.59% (inactive)
10,Nc1ccc(S(=O)(=O)c2ccc(N)cc2)cc1,-4.35% (inactive)
11,CC(=O)NS(=O)(=O)c1ccc(N)cc1,1.64% (inactive)
12,O=C1c2cccc(O)c2C(=O)c2c(O)cccc21,-8.65% (inactive)
13,COc1ccc(O)cc1,6.04% (inactive)
14,Cc1cc(C)nc(NS(=O)(=O)c2ccc(N)cc2)n1,8.03% (inactive)
15,CCCCCCCC(=O)OCC(COC(=O)CCCCCCC)OC(=O)CCCCCCC,1.22% (inactive)
16,CCCCCC(N)=O,1.97% (inactive)
17,CC(=O)Nc1cccc(O)c1,1.75% (inactive)
18,CCCCOC(=O)c1ccc(N)cc1,-4.45% (inactive)
19,Cc1c(N(C)C)c(=O)n(-c2ccccc2)n1C,-0.708% (inactive)
20,CC(=O)Nc1ccc(C(=O)O)cc1,-0.566% (inactive)
21,O=C(c1ccccc1)C(O)c1ccccc1 (configuration not stated),-2.53% (inactive)
22,C=CCNC(N)=S,1.13% (inactive)
